Results on 15 molecules are retold here after paper PMC11102866, “Nucleosome-bound NR5A2 structure reveals pioneer factor mechanism by DNA minor groove anchor competition”.

Positions count from the first letter of the chain named. Numbers in names are those of the source.

B1: 30 (nucleosome)
DNA 1: ATCCTGGAGAATCCCGGTGCCGAGGCCGCTCATCAAGGCCAAGACAGCTCTAGCACCGCTTAAACGCACGTACGCGCTGTCCCCCGCGTTTTAACCGCCAAGGGGATTACTCCCTAGTCTCCAGGCACGTGTCAGATATATACATCCTGTGAT
DNA 2: ATCACAGGATGTATATATCTGACACGTGCCTGGAGACTAGGGAGTAATCCCCTTGGCGGTTAAAACGCGGGGGACAGCGCGTACGTGCGTTTAAGCGGTGCTAGAGCTGTCTTGGCCTTGATGAGCGGCCTCGGCACCGGGATTCTCCAGGAT
modifications: reconstituted with mouse histones H2A, H2B, H3.3 and H4
B2: 28 (nucleosome)
DNA 1: ATCCTGGAGAATCCCGGTGCCGAGGCCGCTTCAAGGCCAGTAGACAGCTCTAGCACCGCTTAAACGCACGTACGCGCTGTCCCCCGCGTTTTAACCGCCAAGGGGATTACTCCCTAGTCTCCAGGCACGTGTCAGATATATACATCCTGTGAT
DNA 2: ATCACAGGATGTATATATCTGACACGTGCCTGGAGACTAGGGAGTAATCCCCTTGGCGGTTAAAACGCGGGGGACAGCGCGTACGTGCGTTTAAGCGGTGCTAGAGCTGTCTACTGGCCTTGAAGCGGCCTCGGCACCGGGATTCTCCAGGAT
modifications: reconstituted with mouse histones H2A, H2B, H3.3 and H4
B3: 20 (nucleosome)
DNA 1: ATCCTGGAGAATCCCGGTGCCGTCAAGGCCAAATTGGTCGTAGACAGCTCTAGCACCGCTTAAACGCACGTACGCGCTGTCCCCCGCGTTTTAACCGCCAAGGGGATTACTCCCTAGTCTCCAGGCACGTGTCAGATATATACATCCTGTGAT
DNA 2: ATCACAGGATGTATATATCTGACACGTGCCTGGAGACTAGGGAGTAATCCCCTTGGCGGTTAAAACGCGGGGGACAGCGCGTACGTGCGTTTAAGCGGTGCTAGAGCTGTCTACGACCAATTTGGCCTTGACGGCACCGGGATTCTCCAGGAT
modifications: reconstituted with mouse histones H2A, H2B, H3.3 and H4
B4: 24 (nucleosome)
DNA 1: ATCCTGGAGAATCCCGGTGCCGAGGCTCAAGGCCAGGTCGTAGACAGCTCTAGCACCGCTTAAACGCACGTACGCGCTGTCCCCCGCGTTTTAACCGCCAAGGGGATTACTCCCTAGTCTCCAGGCACGTGTCAGATATATACATCCTGTGAT
DNA 2: ATCACAGGATGTATATATCTGACACGTGCCTGGAGACTAGGGAGTAATCCCCTTGGCGGTTAAAACGCGGGGGACAGCGCGTACGTGCGTTTAAGCGGTGCTAGAGCTGTCTACGACCTGGCCTTGAGCCTCGGCACCGGGATTCTCCAGGAT
modifications: reconstituted with mouse histones H2A, H2B, H3.3 and H4
B5: 29 (nucleosome)
DNA 1: B1 DNA 1 with A32T, T33C, C34A, A36G, G38C, C40A, A41T
DNA 2: B2 DNA 2 with C114T, T115G, G117C, C119T, T121G, G122A, A123G
modifications: reconstituted with mouse histones H2A, H2B, H3.3 and H4
B6: 25 (nucleosome)
DNA 1: B4 DNA 1 with T27C, C28T, A29C, G31A, C33G, A35C, G36A
DNA 2: B4 DNA 2 with C118T, T119G, G121C, C123T, T125G, G126A, A127G
modifications: reconstituted with mouse histones H2A, H2B, H3.3 and H4
B7: 26 (nucleosome)
DNA 1: ATCCTGGAGAATCCCGGTGCCGAGGCCGTCAAGGCCATCGTAGACAGCTCTAGCACCGCTTAAACGCACGTACGCGCTGTCCCCCGCGTTTTAACCGCCAAGGGGATTACTCCCTAGTCTCCAGGCACGTGTCAGATATATACATCCTGTGAT
DNA 2: ATCACAGGATGTATATATCTGACACGTGCCTGGAGACTAGGGAGTAATCCCCTTGGCGGTTAAAACGCGGGGGACAGCGCGTACGTGCGTTTAAGCGGTGCTAGAGCTGTCTACGATGGCCTTGACGGCCTCGGCACCGGGATTCTCCAGGAT
modifications: reconstituted with mouse histones H2A, H2B, H3.3 and H4
B8: 27 (nucleosome)
DNA 1: B2 DNA 1 with T31C, C32A, A34G, G36C, C38A, A39C
DNA 2: B2 DNA 2 with T115G, G116T, C118G, T120C, G122T, A123G
modifications: reconstituted with mouse histones H2A, H2B, H3.3 and H4
B9: 31 (nucleosome)
DNA 1: B1 DNA 1 with T33A, C34T, A35C, G37A, C39G, A41C
DNA 2: B1 DNA 2 with T113G, G115C, C117T, T119G, G120A, A121T
modifications: reconstituted with mouse histones H2A, H2B, H3.3 and H4
B10: 18 (nucleosome)
DNA 1: ATCCTGGAGAATCCCGGTGCTCAAGGCCATCAATTGGTCGTAGACAGCTCTAGCACCGCTTAAACGCACGTACGCGCTGTCCCCCGCGTTTTAACCGCCAAGGGGATTACTCCCTAGTCTCCAGGCACGTGTCAGATATATACATCCTGTGAT
DNA 2: ATCACAGGATGTATATATCTGACACGTGCCTGGAGACTAGGGAGTAATCCCCTTGGCGGTTAAAACGCGGGGGACAGCGCGTACGTGCGTTTAAGCGGTGCTAGAGCTGTCTACGACCAATTGATGGCCTTGAGCACCGGGATTCTCCAGGAT
modifications: reconstituted with mouse histones H2A, H2B, H3.3 and H4
B11: 23 (nucleosome)
DNA 1: B4 DNA 1 with C26T, T27C, C28A, A30G, G32C, C34A, A35T
DNA 2: B4 DNA 2 with T119A, G120T, C122G, T124C, G126T, A127G, G128A
modifications: reconstituted with mouse histones H2A, H2B, H3.3 and H4
B12: 21 (nucleosome)
DNA 1: B3 DNA 1 with T23A, C24T, A25C, G27A, C29G, A31C
DNA 2: B3 DNA 2 with T123G, G125C, C127T, T129G, G130A, A131T
modifications: reconstituted with mouse histones H2A, H2B, H3.3 and H4
B13: 22 (nucleosome)
DNA 1: B4 DNA 1 with G25T, T27A, C28A, A29G, A30G, G31C, G32C, C33A, C34T, A35T
DNA 2: B10 DNA 2 with T122G, A124C, T125C, G126T, G127T, C128G, C129A, T130C, G132C, A133G
modifications: reconstituted with mouse histones H2A, H2B, H3.3 and H4
B14: 19 (nucleosome)
DNA 1: B3 DNA 1 with G22T, T23C, C24A, A26G, G28C, C30A, A31C
DNA 2: B10 DNA 2 with A124T, T125G, G127C, C129T, T131G, G132A, A133G
modifications: reconstituted with mouse histones H2A, H2B, H3.3 and H4
B15: 3 (nucleosome)
DNA 1: ATCCTTCAAGGCCACGGTGCCGAGGCCGCTCAATTGGTCGTAGACAGCTCTAGCACCGCTTAAACGCACGTACGCGCTGTCCCCCGCGTTTTAACCGCCAAGGGGATTACTCCCTAGTCTCCAGGCACGTGTCAGATATATACATCCTGTGAT
DNA 2: ATCACAGGATGTATATATCTGACACGTGCCTGGAGACTAGGGAGTAATCCCCTTGGCGGTTAAAACGCGGGGGACAGCGCGTACGTGCGTTTAAGCGGTGCTAGAGCTGTCTACGACCAATTGAGCGGCCTCGGCACCGTGGCCTTGAAGGAT
modifications: reconstituted with mouse histones H2A, H2B, H3.3 and H4

The target in one assay is NR5A2 wild type;histone octamer (Homo sapiens;, UniProt O00482;C0HKE1;Q6ZWY9;P84244;P62806 1-541;2-130;2-126;2-136;2-103, |). As to the kind of experiment: SeEN-seq (EMSA of nucleosome library followed by sequencing); 0.8 uM human NR5A2; 20 mM Tris-HCl pH 7.5, 120 mM NaCl, 1 mM MgCl2, 10 uM ZnCl2, 1 mM DTT, 100 ug/ml BSA, room temperature, 30 min; 0.1 uM nucleosome library; high values mean tight binding. A general note: Mobility shift assays separate free from complexed probe on a gel.
As to B1, the binding signal is 0.787 log2 enrichment (bound/unbound, relative to Widom 601).
Turning to B2, the binding signal is 0.697 log2 enrichment (bound/unbound, relative to Widom 601).
Turning to B3, the binding signal is 1.09 log2 enrichment (bound/unbound, relative to Widom 601).
For the molecule B4, the binding signal was 0.706 log2 enrichment (bound/unbound, relative to Widom 601).
For B5, the binding signal is 0.778 log2 enrichment (bound/unbound, relative to Widom 601).
As for B6, the binding signal was 0.708 log2 enrichment (bound/unbound, relative to Widom 601).
The same measure, in the same setting: to B7 belongs 0.635 log2 enrichment (bound/unbound, relative to Widom 601); to B8, 0.842 log2 enrichment (bound/unbound, relative to Widom 601).
In the case of B9, the binding signal is 0.845 log2 enrichment (bound/unbound, relative to Widom 601).
Turning to B10, the binding signal is 1.7 log2 enrichment (bound/unbound, relative to Widom 601).
On to B11, for which the binding signal was 1.81 log2 enrichment (bound/unbound, relative to Widom 601).
Regarding B12, the binding signal was 1.08 log2 enrichment (bound/unbound, relative to Widom 601).
For the molecule B13, the binding signal is 1.02 log2 enrichment (bound/unbound, relative to Widom 601).
Same read-out and setting: then B14, with 1.35 log2 enrichment (bound/unbound, relative to Widom 601); and B15, with 6.62 log2 enrichment (bound/unbound, relative to Widom 601).

Another assay addresses mouse Nr5a2 wild type;histone octamer (Mus musculus;, UniProt P45448;C0HKE1;Q6ZWY9;P84244;P62806 1-560;2-130;2-126;2-136;2-103, |). As to the kind of experiment: SeEN-seq (EMSA of nucleosome library followed by sequencing); 1.2 uM mouse Nr5a2; 20 mM Tris-HCl pH 7.5, 120 mM NaCl, 1 mM MgCl2, 10 uM ZnCl2, 1 mM DTT, 100 ug/ml BSA, room temperature, 30 min; 0.1 uM nucleosome library; high values mean tight binding.
Regarding B1, the binding signal was 0.718 log2 enrichment (bound/unbound, relative to Widom 601).
For B2, the binding signal was 0.72 log2 enrichment (bound/unbound, relative to Widom 601).
Consider B3, for which the binding signal was 1.09 log2 enrichment (bound/unbound, relative to Widom 601).
Same read-out and setting: then B4, with 0.642 log2 enrichment (bound/unbound, relative to Widom 601); and B5, with 0.664 log2 enrichment (bound/unbound, relative to Widom 601); and B6, with 0.587 log2 enrichment (bound/unbound, relative to Widom 601).
Regarding B7, the binding signal is 0.66 log2 enrichment (bound/unbound, relative to Widom 601).
B8: the binding signal is 0.575 log2 enrichment (bound/unbound, relative to Widom 601).
Regarding B9, the binding signal was 0.725 log2 enrichment (bound/unbound, relative to Widom 601).
As to B10, the binding signal was 2.1 log2 enrichment (bound/unbound, relative to Widom 601).
For the molecule B11, the binding signal was 2.16 log2 enrichment (bound/unbound, relative to Widom 601).
For B12, the binding signal was 1.08 log2 enrichment (bound/unbound, relative to Widom 601).
Regarding B13, the binding signal is 0.698 log2 enrichment (bound/unbound, relative to Widom 601).
B14: the binding signal was 1.28 log2 enrichment (bound/unbound, relative to Widom 601).
For B15, the binding signal was 5.04 log2 enrichment (bound/unbound, relative to Widom 601).
